In ChEMBL document CHEMBL3988442, “University of Dundee, Small-Polar-MMV Screening Library” (2021):
For some of these results: Potency and affinity values are given separately.

Assays:
Set-up in all cases: scale not given: direction of the effect not stated beside the values
[1] = target: Protein translocase subunit SecA (Escherichia coli (strain K12)) (UniProt P10408); assay: Assay to Identify E. coli SecA ATPase Inhibitors; assay type: functional; settings: 30 µM
[2] = target: T1, Ubiquitin-activating enzyme e1, putative (Leishmania donovani (strain BPK282A1)) (UniProt E9BSI1); assay: Leishmania donovani Ubiquitin Activating Enzyme (LdE1); assay type: functional; settings: 30 µM
T1 sequence (whole entry): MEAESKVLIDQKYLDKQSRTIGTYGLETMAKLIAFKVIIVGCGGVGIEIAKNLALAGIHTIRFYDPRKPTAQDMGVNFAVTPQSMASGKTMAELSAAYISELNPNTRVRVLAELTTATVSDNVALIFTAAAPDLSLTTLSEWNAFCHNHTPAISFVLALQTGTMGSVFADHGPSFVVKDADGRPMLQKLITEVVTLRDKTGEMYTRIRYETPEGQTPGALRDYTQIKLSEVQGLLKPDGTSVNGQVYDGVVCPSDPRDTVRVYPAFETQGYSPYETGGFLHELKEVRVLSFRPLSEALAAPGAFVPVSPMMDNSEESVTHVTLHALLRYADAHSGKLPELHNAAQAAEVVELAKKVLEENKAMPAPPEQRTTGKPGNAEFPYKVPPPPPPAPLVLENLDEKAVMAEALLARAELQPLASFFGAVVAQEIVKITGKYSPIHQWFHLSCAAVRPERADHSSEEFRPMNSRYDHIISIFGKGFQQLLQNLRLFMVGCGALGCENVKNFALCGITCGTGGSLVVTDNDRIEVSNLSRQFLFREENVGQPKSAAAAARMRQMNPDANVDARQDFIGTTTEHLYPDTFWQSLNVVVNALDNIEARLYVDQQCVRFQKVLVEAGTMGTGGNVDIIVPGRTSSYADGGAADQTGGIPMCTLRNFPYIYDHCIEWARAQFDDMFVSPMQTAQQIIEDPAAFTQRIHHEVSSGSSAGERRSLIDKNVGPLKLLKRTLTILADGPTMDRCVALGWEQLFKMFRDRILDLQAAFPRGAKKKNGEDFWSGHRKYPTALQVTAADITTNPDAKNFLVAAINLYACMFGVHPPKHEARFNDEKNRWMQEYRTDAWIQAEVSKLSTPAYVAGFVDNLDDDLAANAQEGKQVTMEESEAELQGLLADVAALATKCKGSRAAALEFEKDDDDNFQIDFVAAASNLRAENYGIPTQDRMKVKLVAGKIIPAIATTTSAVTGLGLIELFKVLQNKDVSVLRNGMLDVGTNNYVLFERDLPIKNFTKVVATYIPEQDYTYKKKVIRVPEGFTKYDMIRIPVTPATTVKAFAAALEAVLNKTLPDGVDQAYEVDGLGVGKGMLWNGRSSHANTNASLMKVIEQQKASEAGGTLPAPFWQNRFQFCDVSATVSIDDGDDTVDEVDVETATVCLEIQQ

[3] = target: T2, Aspartate--tRNA(Asp/Asn) ligase (Mycobacterium tuberculosis (strain ATCC 25618 / H37Rv)) (UniProt P9WFW3); assay: Assay for Asp RNA synthetase-1 from Mycobacterium tuberculosis; assay type: functional; settings: 30 µM; further: in the data most compounds retested in dose-response had high values
T2 sequence (whole entry): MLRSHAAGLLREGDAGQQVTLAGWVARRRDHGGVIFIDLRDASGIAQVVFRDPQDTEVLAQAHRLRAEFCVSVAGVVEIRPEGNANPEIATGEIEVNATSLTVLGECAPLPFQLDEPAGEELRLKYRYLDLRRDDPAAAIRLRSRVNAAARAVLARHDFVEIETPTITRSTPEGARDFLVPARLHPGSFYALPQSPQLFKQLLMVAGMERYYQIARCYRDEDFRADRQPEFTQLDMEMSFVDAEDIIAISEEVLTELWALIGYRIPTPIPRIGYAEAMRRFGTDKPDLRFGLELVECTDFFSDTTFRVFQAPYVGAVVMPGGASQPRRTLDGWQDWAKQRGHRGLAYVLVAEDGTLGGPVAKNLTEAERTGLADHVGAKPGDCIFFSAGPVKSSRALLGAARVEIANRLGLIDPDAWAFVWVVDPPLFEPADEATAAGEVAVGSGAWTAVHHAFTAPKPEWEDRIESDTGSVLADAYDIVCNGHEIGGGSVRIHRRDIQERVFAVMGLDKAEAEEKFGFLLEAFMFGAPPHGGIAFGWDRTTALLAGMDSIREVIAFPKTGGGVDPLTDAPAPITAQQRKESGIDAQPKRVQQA

[4] = target: AMP-activated protein kinase, AMPK (Homo sapiens) (UniProt P54646+O43741+P54619+Q9UGJ0+Q9Y478+Q13131+Q9UGI9); assay: AMP-dependent Kinase enzyme assay. An in vitro enzyme assay that detects ADP turnover that is directly proportional to AMPK activity. This uses naive AMPK that is activated during the assay with MK-8722; assay type: functional; settings: 30 µM
[5] = target: Sialic acid-binding Ig-like lectin 9 (Homo sapiens) (UniProt Q9Y336); assay: Hs-Siglec9 ALPHAscreen SOP 20170721; settings: 10 µM
Chain of Sialic acid-binding Ig-like lectin 9 (Homo sapiens) (Q9Y336 whole entry): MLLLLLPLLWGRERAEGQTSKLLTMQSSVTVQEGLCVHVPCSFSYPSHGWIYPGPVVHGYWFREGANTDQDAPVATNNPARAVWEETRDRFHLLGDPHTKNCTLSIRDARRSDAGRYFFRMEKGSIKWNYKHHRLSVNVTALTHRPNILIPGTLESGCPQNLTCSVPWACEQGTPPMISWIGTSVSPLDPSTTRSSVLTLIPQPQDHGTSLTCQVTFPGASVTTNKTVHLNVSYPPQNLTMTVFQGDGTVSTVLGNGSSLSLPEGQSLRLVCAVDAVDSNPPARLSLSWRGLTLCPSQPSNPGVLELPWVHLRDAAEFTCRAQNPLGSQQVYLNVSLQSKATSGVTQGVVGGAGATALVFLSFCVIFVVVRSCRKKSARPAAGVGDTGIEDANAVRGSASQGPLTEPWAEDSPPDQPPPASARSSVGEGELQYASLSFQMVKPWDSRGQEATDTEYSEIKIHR

Trypanosoma cruzi = assay: Trypanosoma cruzi phosphomannomutase and mannose-1-phosphate guanylyltransferase assay; assay type: functional; settings: 10 µM
[6] = target: T3, Arginase-2, mitochondrial (Homo sapiens) (UniProt P78540); assay: in vitro enzyme assay to detect the production of urea directly proportional to the activity of Arginase II; assay type: functional; settings: 33.3 µM; further: in the data most compounds retested in dose-response had high values
T3 sequence (whole entry): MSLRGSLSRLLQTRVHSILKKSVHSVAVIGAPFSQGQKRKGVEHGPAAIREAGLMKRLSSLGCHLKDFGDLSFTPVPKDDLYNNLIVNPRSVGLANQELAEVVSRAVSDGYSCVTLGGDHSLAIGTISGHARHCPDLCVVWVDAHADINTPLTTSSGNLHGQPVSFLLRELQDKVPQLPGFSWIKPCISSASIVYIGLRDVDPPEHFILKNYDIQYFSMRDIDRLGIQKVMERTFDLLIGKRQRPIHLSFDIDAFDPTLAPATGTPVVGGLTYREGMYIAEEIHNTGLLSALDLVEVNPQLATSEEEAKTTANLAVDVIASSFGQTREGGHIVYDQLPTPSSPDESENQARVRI

[7] = target: T4, Proteasome subunit beta (Trypanosoma cruzi) (UniProt O96673); assay: Trypanosoma cruzi proteasome chymotrypsin-like activity (TcProtChymo) assay.; further: in the data most compounds retested in dose-response had high values; assay type: functional; settings: 9.37 µM
T4 sequence (whole entry): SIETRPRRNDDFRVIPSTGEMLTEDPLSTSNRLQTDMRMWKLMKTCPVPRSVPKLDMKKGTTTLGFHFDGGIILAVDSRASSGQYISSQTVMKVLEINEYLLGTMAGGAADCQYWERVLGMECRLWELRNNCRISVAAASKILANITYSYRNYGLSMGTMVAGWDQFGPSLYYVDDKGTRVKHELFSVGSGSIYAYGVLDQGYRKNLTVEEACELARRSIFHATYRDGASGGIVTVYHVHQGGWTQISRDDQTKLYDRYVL

Homo sapiens = species on record: Homo sapiens; assay: To identify inhibition of the IFN signalling (Jak-Stat) pathway via expression of an eGFP reporter gene under the control of an IFN-stimulated response element (ISRE) containing MxA promoter.; assay type: functional; settings: 30 µM
[8] = target: Shiga toxin 2 (Escherichia coli O157:H7) (UniProt P09385+P09386); assay: E. coli 0.157:H7 Shiga Toxin SOP - stx2 screening assay; assay type: functional; settings: 30 µM
[9] = target: T5, Tyrosyl-tRNA synthetase, putative (Trypanosoma cruzi (strain CL Brener)) (UniProt Q4DSP6); assay: Trypanosoma cruzi tyrosyl tRNA synthetase (TcYRS) _High Tyrosine SOP; assay type: functional; settings: 30 µM; further: in the data most compounds retested in dose-response had high values
T5 sequence (whole entry): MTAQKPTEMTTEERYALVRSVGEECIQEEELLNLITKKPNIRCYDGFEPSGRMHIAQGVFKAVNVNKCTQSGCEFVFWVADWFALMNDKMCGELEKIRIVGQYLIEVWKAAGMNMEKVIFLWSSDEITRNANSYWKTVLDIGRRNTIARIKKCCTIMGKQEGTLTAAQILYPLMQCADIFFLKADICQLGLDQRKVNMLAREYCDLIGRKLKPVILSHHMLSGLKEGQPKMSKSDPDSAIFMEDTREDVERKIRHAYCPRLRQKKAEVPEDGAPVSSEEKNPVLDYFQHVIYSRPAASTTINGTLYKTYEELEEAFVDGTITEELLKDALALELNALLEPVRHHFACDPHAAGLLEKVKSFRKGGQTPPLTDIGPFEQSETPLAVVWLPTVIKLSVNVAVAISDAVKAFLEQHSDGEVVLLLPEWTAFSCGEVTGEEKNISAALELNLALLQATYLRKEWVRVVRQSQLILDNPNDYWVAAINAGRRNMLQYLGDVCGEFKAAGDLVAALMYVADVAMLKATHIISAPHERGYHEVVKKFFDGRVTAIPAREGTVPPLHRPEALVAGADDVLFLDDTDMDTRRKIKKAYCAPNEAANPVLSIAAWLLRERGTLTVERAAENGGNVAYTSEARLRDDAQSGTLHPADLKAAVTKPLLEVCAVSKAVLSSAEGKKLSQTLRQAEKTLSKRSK

[10] = target: T5, Tyrosyl-tRNA synthetase, putative (Trypanosoma cruzi (strain CL Brener)); assay: Trypanosoma cruzi tyrosyl tRNA synthetase (TcYRS) SOP; assay type: functional; settings: 30 µM
[11] = target: Chromo domain-containing protein 1 (Saccharomyces cerevisiae (strain ATCC 204508 / S288c) (Baker's yeast)) (UniProt P32657); assay: ScCHD-1 Enzyme Inhibition Assay; assay type: functional; settings: 30 µM; further: in the data most compounds retested in dose-response had high values
Chain of Chromo domain-containing protein 1 (Saccharomyces cerevisiae (strain ATCC 204508 / S288c) (Baker's yeast)) (P32657 whole entry, the tested form may be a part): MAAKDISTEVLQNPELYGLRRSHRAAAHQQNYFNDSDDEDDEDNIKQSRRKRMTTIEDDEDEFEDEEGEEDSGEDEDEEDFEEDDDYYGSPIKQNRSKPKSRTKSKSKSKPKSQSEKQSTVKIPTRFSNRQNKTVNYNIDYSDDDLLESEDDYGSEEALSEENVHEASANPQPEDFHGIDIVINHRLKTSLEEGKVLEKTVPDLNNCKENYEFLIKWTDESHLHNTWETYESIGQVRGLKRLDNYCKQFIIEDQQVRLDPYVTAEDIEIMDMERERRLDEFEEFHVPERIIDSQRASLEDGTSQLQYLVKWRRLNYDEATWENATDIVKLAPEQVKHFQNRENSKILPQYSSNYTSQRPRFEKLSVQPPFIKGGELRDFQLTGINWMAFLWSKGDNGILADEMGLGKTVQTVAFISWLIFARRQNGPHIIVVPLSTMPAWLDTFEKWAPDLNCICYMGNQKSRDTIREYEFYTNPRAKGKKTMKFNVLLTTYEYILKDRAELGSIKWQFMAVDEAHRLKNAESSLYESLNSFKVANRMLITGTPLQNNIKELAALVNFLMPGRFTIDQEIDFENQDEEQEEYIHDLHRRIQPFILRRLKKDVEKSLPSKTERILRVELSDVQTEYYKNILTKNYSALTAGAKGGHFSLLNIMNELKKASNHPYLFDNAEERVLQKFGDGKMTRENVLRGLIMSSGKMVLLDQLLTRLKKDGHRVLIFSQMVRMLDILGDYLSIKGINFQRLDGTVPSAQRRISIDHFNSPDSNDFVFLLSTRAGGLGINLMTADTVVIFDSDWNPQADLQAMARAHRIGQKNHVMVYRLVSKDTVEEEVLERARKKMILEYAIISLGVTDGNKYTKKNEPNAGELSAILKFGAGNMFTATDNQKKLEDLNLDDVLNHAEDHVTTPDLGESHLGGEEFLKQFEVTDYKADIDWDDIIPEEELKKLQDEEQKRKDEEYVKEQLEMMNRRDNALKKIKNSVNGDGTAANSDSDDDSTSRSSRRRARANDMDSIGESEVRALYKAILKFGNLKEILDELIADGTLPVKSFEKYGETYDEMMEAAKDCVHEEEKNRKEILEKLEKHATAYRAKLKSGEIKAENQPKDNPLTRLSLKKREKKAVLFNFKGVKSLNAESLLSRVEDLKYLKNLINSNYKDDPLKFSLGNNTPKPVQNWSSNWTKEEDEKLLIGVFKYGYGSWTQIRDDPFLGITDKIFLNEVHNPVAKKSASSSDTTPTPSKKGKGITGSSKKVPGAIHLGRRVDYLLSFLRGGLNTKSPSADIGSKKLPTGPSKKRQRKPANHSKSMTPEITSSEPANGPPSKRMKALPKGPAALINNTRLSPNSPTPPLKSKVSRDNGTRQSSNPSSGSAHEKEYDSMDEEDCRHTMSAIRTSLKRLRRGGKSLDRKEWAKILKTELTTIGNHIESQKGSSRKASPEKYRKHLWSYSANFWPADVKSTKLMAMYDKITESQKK

Chain of Protein translocase subunit SecA (Escherichia coli (strain K12)) (P10408 whole entry): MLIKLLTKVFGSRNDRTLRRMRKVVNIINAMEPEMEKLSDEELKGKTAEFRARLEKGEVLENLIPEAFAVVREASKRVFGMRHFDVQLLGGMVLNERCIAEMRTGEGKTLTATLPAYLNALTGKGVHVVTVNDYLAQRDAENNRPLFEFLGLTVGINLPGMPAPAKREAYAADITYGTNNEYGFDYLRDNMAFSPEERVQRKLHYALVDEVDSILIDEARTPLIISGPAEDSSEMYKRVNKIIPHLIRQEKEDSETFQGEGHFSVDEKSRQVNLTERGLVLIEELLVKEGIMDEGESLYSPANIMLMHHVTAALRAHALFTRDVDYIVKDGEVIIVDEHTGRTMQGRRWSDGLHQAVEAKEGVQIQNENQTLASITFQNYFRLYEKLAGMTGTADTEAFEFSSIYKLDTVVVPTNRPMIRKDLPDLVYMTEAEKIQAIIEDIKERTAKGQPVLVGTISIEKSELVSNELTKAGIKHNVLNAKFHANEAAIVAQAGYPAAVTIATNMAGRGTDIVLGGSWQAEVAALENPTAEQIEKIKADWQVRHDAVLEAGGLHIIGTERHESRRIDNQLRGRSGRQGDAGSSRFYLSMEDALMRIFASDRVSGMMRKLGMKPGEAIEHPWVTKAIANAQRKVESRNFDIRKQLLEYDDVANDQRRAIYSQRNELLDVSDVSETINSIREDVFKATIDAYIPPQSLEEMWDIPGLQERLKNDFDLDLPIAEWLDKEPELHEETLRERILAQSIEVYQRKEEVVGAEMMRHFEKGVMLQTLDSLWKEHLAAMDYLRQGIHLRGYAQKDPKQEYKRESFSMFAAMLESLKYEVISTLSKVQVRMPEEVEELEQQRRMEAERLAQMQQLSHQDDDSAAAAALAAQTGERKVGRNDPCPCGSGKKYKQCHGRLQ

Row | Compound | Percent Effect [1] [%] | Percent Effect [2] [%] | Percent Effect [3] [%] | Percent Effect [4] [%] | Percent Effect [5] [%] | Percent Effect (Trypanosoma cruzi) [%] | Percent Effect [6] [%] | Percent Effect [7] [%] | Percent Effect (Homo sapiens) [%] | Percent Effect [8] [%] | Percent Effect [9] [%] | Percent Effect [10] [%] | Percent Effect [11] [%]
1 | CC(C)=CCN1C(=O)[C@H]2CC[C@@H]1CN(Cc1cccnc1N)C2 | 5.73 | 4.17 | 4.65 | 1.92 | 2 | -5.34 | 3.53 | 23.7 | 7.39 | -25.3 | 7.37 | 2.56 | 2.83
2 | CCOCC(O)CN1CCN(C(=O)Cc2ccccc2Cl)CC1 (stereo not given) | -5.33 | 0 | -2.7 | 8.88 | -1.32 | -8.08 | 4.21 | 9.36 | 14 | 19.1 | 0.49 | -2.44 | -1.37
3 | O=C(c1cc(-n2cnnn2)ccc1Cl)N1CCC2(CC1)OCCO2 | -3.84 | 5.26 | 0.24 | 3.99 | 7.5 | -3.21 | -3.55 | 8.53 | 7.36 | -4.29 | 3.19 | 5.2 | -4.14
4 | CNC(=O)[C@@]12CCCN(c3ncccn3)[C@@H]1CN(C)C2 | -7.94 | 5.2 | -0.539 | 20.5 | -6.43 | -6.21 | 4.52 | 9.4 | 14.9 | -9.88 | -4.23 | -1.28 | -2.69
5 | Cc1nc(C2(NCC(=O)NC(=O)NCc3cccs3)CCCCC2)no1 | -4.13 | 15.8 | -4.16 | -2.76 | -3.65 | 2.82 | -3.55 | -0.479 | 7.32 | 5.13 | 2.13 | 15.6 | -4.77
6 | CC(Cn1cccn1)NCc1nc(-c2cccs2)no1 (stereo not given) | -4.32 | 5.26 | -3.4 | -6.35 | 2.35 | 3.08 | -2.88 | 5.67 | -9.95 | 4.43 | 4.43 | 16.1 | -2.61
7 | c1cc(CO[C@@H]2CC[C@H]3[C@H]2OCCN3CC2CCOCC2)ccn1 | 1.51 | 16.2 | 5.55 | 7.58 | -13.8 | -4.79 | -0.319 | 3.51 | 45.1 | -7.6 | 2.16 | 10.3 | -9.05
8 | Cn1cc(N2C(=O)CC[C@@H]3[C@H]2CCN3Cc2ccncc2)cn1 | -1.29 | 2.67 | -1.89 | -2.47 | 5.41 | -0.193 | -56.1 | 9.06 | -8.54 | -20.8 | 5.21 | 12.5 | -7.17
9 | Cn1cc(C(=O)N2CC[C@@H]3[C@@H]2CCN3Cc2cccnc2)cn1 | -4.7 | 8.11 | 1.51 | 4.43 | 1.46 | -2.83 | 0.955 | 17.7 | -13.9 | -2.5 | 3.24 | 12.8 | 0.704
10 | CCN(CC)C(=O)c1ccc(NC(=O)CNc2ccc(Br)cc2F)cc1 | -3.06 | 10.5 | 0.958 | 1.85 | -6.58 | 1.85 | -17.8 | 12 | 2.22 | -41.8 | 5.32 | 20.8 | -13
